Calls of active or inactive are those of the source. How the source made its calls: active means hit-call score of the fitted dose curve at least 0.9, where 1 is the maximum; inactive means score below 0.9.

A short description of assay [1]: ATG_E_Box_CIS: Attagene CIS-FACTORIAL HepG2 Assay for human Enhancer Box (E-box) (AID 2282936). The note with it: HepG2 E-box cis-reporter transcription, actives raise or lower the signal. In a few lines: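 Measured 24 h post-dosing in HepG2 cells transfected with multiple cis-regulated reporter units, signal being reporter mRNA induction detected by fluorescent RT-PCR with capillary electrophoresis; gain or loss fitted against DMSO.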

Assay [2] can be described thus: ATG_M_61_CIS: Attagene CIS-FACTORIAL HepG2 Assay for M61 Transcription Factor (Internal Marker) (AID 2282937). The conditions noted are these: HepG2 Attagene CIS-FACTORIAL M61 internal marker reporter; actives raise or lower the signal. An outline of the steps:
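HepG2 cells transiently transfected with multiplexed cis-promoter reporter units reporting endogenous transcription factor activity, measured 24 h after dosing. Reporter mRNA quantified by RT-PCR and capillary electrophoresis; bidirectional fit against DMSO baseline.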

Assay [3] in a line: ATG_EGR_CIS: Attagene CIS-FACTORIAL HepG2 Assay for human Early Growth Response 1 (EGR1) (AID 2282938). The conditions noted are these: HepG2 Attagene CIS-FACTORIAL EGR reporter mRNA; actives raise or lower the signal. An outline of the steps: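 HepG2 cells transiently transfected with cis-element-driven multiplexed reporter units, dosed for 24 h. EGR1-element reporter mRNA quantified by RT-PCR, 6-FAM labelling, HpaI digestion and capillary electrophoresis; bidirectional fit versus DMSO.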

Assay [4] is described as follows: ATG_M_19_CIS: Attagene CIS-FACTORIAL HepG2 Assay for M19 Transcription Factor (Internal Marker) (AID 2282939). The note with it: HepG2 Attagene CIS-FACTORIAL M19 internal marker reporter; actives raise or lower the signal. An outline of the steps:
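Readout: fluorescent reporter-transcript fragments by capillary electrophoresis after RT-PCR. Human HepG2 liver cells carried transfected MRTU constructs reporting endogenous transcription-factor activity; exposure 24 h. Gain or loss of signal fitted relative to DMSO.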

Assay [5] in a line: ATG_ERE_CIS: Attagene CIS-FACTORIAL HepG2 Assay for Estrogen Response Element (ERE) (AID 2282940). The note with it: HepG2 ERE cis-reporter, Attagene RNA transcript; actives raise or lower the signal. An outline of the steps: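 Readout: reporter mRNA induction by RT-PCR, FAM-labelled primer extension, HpaI digestion and capillary electrophoresis, 24 h after dosing transfected HepG2 cells. Endogenous transcription factors act on cis-element-regulated reporters. Gain or loss fitted against DMSO.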

Assay [6] in a line: ATG_Ets_CIS: Attagene CIS-FACTORIAL HepG2 Assay for human Erythroblast Transformation Specific (ETS) (AID 2282941). The note with it: HepG2 ETS cis-reporter transcription, actives raise or lower the signal. An outline of the steps:
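RT-PCR/capillary electrophoresis fluorescence read-out of reporter mRNA; HepG2 transient multi-reporter transfection; 24 h compound exposure; gain or loss of signal fitted bidirectionally relative to DMSO.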

Assay [7] deals with Hepatocyte nuclear factor 3-beta (Homo sapiens) (UniProt Q9Y261). Put plainly: ATG_FoxA2_CIS: Attagene CIS-FACTORIAL HepG2 Assay for human Forkhead box A2 (FOXA2) (AID 2282942). The conditions noted are these: HepG2 cis-reporter transcription factor activity, 24 h; actives raise or lower the signal. An outline of the steps:
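HepG2 transiently transfected with a multiplexed cis-promoter reporter library read endogenous FOXA2 activity. After 24 h compound exposure, reporter mRNA was quantified by RT-PCR, HpaI digestion and capillary electrophoresis. Bidirectional fit against DMSO.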

The nature of assay [8]: ATG_FoxO_CIS: Attagene CIS-FACTORIAL HepG2 Assay for human Forkhead box O (FoxO) (AID 2282943). The conditions noted are these: HepG2 Attagene cis-reporter, FoxO element, mRNA; actives raise or lower the signal. In a few lines: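 HepG2 cells transiently transfected with cis-promoter-driven multiple reporter transcription units; 24 h after chemical dosing, reporter mRNA quantified by RT-PCR, fluorescent primer extension, HpaI digestion and capillary electrophoresis. Bidirectional fitting versus DMSO baseline.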

Assay [9] in a line: ATG_GATA_CIS: Attagene CIS-FACTORIAL HepG2 Assay for human GATA Binding Protein (AID 2282944). The conditions noted are these: HepG2 GATA cis-element reporter, Attagene multiplex mRNA; actives raise or lower the signal. An outline of the steps:
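Read-out: fluorescent reporter mRNA fragments resolved by capillary electrophoresis after RT-PCR. Human liver HepG2 cells carried transiently transfected cis-regulated reporter constructs; chemicals incubated 24 h; gain or loss of signal fitted relative to DMSO.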

Assay [10] in a line: ATG_GLI_CIS: Attagene CIS-FACTORIAL HepG2 Assay for human Zinc Finger Protein GLI1 (AID 2282945). The note with it: HepG2, Attagene cis-factorial reporter mRNA, GLI element; actives raise or lower the signal. In a few lines: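 HepG2 cells transiently transfected with cis-promoter multiplexed reporter units report endogenous transcription factor activity. After 24 h chemical exposure, reporter mRNA was quantified by RT-PCR, 6-FAM labelling, HpaI digestion and capillary electrophoresis, with bidirectional fitting against DMSO.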

Assay [11] has as its target Bile acid receptor (Homo sapiens) (UniProt Q96RI1). Put plainly: ATG_IR1_CIS: Attagene CIS-FACTORIAL HepG2 Assay for human Nuclear Receptor Subfamily 1 Group H Member 4 (NR1H4), IR1 submotif (AID 2282946). The note with it: IR1 reporter transcription, actives raise or lower the signal. In a few lines: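 Readout: reporter transcript levels by RT-PCR with fluorescent capillary electrophoresis, from HepG2 cells transiently transfected with multiplexed cis-regulated reporters and dosed 24 h. Gain- or loss-of-signal fitted versus DMSO negative control.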

Assay [12] is described as follows: ATG_ISRE_CIS: Attagene CIS-FACTORIAL HepG2 Assay for human Interferon Regulatory Factor 1 (IRF1) binding to an Interferon-Stimulated Response Element (ISRE) (AID 2282948). The conditions noted are these: HepG2 ISRE cis-reporter (Attagene), mRNA transcription readout; actives raise or lower the signal. In a few lines: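 Read-out: fluorescent RT-PCR products resolved by capillary electrophoresis, reporting endogenous transcription factor activity via ISRE-driven reporter mRNA in transfected HepG2 cells dosed for 24 h; gain or loss fitted relative to DMSO.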

Assay [13] in a line: ATG_M_32_CIS: Attagene CIS-FACTORIAL HepG2 Assay for M32 Transcription Factor (Internal Marker) (AID 2282949).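 Further: background control marker of the multiplexed CIS panel rather than a real target.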 The conditions noted are these: HepG2 Attagene cis-factorial M32 reporter, mRNA; actives raise or lower the signal. An outline of the steps: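 Using DMSO as baseline, bidirectional curve fits were applied to reporter mRNA signals. These came from transiently transfected HepG2 cells exposed for 24 h, with RNA analysed by RT-PCR, FAM primer extension, HpaI digestion and CE.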

Assay [14] can be described thus: ATG_M_06_CIS: Attagene CIS-FACTORIAL HepG2 Assay for M06 Transcription Factor (Internal Marker) (AID 2282950). The note with it: HepG2 Attagene CIS-FACTORIAL M06 internal marker reporter; actives raise or lower the signal. In a few lines:
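Terse: HepG2, transient MRTU transfection (FuGene 6), 24 h dosing; total RNA, oligo(dT) RT, PCR, FAM label, HpaI cut, capillary electrophoresis; bidirectional fit vs DMSO baseline; background-control endpoint.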

Assay [15] addresses Hypoxia-inducible factor 1-alpha (Homo sapiens) (UniProt Q16665). Put plainly: ATG_HIF1a_CIS: Attagene CIS-FACTORIAL HepG2 Assay for human Hypoxia Inducible Factor 1 (HIF1A) (AID 2282951). The conditions noted are these: HepG2 Attagene cis-factorial HIF1a reporter transcription; actives raise or lower the signal. In a few lines: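 HepG2 cells transiently transfected with multiple cis-regulated reporter transcription units measure endogenous transcription factor activity. After 24 h exposure, reporter mRNA is quantified by RT-PCR with 6-FAM labelling, HpaI digestion and capillary electrophoresis. Bidirectional fitting against DMSO.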

Assay [16] addresses Hepatocyte nuclear factor 6 (Homo sapiens) (UniProt Q9UBC0). Put plainly: ATG_HNF6_CIS: Attagene CIS-FACTORIAL HepG2 Assay for human Hepatocyte Nuclear Factor 6 (HNF6) (AID 2282952). The note with it: HepG2 Attagene cis-factorial HNF6 reporter transcription; actives raise or lower the signal. An outline of the steps:
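Twenty-four-hour chemical treatment of reporter-transfected HepG2 cells precedes RNA isolation, DNase-treated reverse transcription and PCR of reporter sequences. Labelled fragments are sized by capillary electrophoresis and fitted bidirectionally versus DMSO.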

For assay [17], the target named is Heat shock factor protein 1 (Homo sapiens) (UniProt Q00613). Description: ATG_HSE_CIS: Attagene CIS-FACTORIAL HepG2 Assay for human Heat Shock Transcription Factor 1 (HSE) (AID 2282953). The conditions noted are these: HepG2 HSE cis-reporter, Attagene RNA transcription; actives raise or lower the signal. An outline of the steps: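 Read-out: fluorescence of reporter-specific RT-PCR fragments separated by capillary electrophoresis. HepG2 carrying transfected cis-element reporter units; 24 h dosing; activity fitted in both directions relative to DMSO baseline.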
Heat shock factor protein 1 (Homo sapiens), sequence (Q00613 whole entry, looked up, the tested form may be a part): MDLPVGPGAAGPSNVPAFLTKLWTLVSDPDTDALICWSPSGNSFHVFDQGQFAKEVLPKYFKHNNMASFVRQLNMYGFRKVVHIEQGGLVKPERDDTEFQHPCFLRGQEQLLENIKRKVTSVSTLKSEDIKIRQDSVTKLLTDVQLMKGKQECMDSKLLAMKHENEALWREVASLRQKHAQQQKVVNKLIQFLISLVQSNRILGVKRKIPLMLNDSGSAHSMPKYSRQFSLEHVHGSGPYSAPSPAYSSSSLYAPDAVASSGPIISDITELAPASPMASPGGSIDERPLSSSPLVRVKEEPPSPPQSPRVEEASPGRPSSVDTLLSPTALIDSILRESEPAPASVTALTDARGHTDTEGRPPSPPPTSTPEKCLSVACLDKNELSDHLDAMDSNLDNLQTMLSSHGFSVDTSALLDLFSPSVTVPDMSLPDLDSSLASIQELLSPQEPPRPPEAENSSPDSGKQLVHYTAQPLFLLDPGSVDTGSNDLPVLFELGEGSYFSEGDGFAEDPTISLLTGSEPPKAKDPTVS

A short description of assay [18]: ATG_MRE_CIS: Attagene CIS-FACTORIAL HepG2 Assay for human Metal Responsive Element (MRE) (AID 2282954). The conditions noted are these: HepG2 MRE cis-reporter transcription, Attagene multiplex; actives raise or lower the signal. In a few lines:
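Readout: capillary electrophoresis of 6-FAM-labelled, HpaI-digested RT-PCR reporter products. System: HepG2 cells carrying transient multiplexed cis reporters, dosed 24 h. Analysis: bidirectional fit, DMSO baseline.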

Assay [19] is described as follows: ATG_PBREM_CIS: Attagene CIS-FACTORIAL HepG2 Assay for human Phenobarbital-responsive Enhancer Module (PBREM) (AID 2282955). The conditions noted are these: HepG2 PBREM cis-reporter, Attagene multiplexed transcription; actives raise or lower the signal. An outline of the steps:
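HepG2 cells transiently transfected with multiple cis-regulated reporter units measure endogenous transcription factor activity; 24 h compound exposure. Reporter mRNA quantified by RT-PCR, fluorescent labelling, HpaI digestion and capillary electrophoresis; bidirectional fit versus DMSO.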

Hypoxia-inducible factor 1-alpha (Homo sapiens), sequence (Q16665 whole entry, looked up): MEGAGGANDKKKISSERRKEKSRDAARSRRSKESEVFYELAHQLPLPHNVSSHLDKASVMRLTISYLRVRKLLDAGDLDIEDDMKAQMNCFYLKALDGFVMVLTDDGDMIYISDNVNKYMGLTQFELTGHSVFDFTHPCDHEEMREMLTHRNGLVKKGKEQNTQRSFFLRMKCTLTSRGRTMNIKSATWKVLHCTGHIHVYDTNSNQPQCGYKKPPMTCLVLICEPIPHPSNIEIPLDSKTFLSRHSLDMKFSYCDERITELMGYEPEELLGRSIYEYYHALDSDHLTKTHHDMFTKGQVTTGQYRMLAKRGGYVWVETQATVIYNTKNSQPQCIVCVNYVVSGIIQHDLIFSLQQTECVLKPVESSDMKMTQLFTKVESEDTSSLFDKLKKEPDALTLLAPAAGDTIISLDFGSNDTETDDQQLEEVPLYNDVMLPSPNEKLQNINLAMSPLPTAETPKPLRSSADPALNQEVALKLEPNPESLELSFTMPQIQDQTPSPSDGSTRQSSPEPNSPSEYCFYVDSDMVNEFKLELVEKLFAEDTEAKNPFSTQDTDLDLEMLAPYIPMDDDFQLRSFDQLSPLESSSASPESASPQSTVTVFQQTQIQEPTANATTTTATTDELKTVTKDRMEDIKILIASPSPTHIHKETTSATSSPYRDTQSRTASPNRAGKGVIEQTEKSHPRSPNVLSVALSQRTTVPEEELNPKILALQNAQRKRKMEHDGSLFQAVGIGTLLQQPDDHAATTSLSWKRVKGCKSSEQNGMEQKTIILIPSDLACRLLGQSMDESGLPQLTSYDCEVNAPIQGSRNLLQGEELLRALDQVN
Hepatocyte nuclear factor 6 (Homo sapiens), sequence (Q9UBC0 whole entry, looked up, the tested form may be a part): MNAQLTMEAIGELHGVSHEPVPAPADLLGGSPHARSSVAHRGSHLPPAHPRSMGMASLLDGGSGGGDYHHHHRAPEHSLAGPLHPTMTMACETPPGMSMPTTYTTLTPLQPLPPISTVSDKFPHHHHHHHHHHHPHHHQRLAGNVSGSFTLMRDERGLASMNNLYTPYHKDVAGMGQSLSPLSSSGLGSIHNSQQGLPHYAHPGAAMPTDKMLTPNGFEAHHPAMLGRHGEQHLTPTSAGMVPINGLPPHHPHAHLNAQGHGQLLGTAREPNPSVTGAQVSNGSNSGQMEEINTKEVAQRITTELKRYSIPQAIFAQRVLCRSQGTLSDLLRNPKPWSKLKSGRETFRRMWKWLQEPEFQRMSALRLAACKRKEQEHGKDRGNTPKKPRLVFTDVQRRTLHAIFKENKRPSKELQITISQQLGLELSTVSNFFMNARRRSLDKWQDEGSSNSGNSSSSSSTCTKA
Hepatocyte nuclear factor 3-beta (Homo sapiens), sequence (Q9Y261 whole entry, looked up): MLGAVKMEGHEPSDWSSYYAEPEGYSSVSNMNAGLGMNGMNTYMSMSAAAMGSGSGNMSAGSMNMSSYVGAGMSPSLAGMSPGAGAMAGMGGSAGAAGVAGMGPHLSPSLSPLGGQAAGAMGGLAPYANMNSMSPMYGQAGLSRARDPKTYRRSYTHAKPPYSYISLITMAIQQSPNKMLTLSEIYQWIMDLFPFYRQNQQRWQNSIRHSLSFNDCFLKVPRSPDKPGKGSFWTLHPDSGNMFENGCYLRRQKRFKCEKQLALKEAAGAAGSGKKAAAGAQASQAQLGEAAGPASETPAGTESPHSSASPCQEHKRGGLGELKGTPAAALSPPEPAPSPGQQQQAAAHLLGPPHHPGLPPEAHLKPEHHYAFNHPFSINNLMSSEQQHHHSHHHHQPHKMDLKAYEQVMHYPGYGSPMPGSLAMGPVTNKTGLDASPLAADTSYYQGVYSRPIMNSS
Bile acid receptor (Homo sapiens), sequence (Q96RI1 whole entry, looked up): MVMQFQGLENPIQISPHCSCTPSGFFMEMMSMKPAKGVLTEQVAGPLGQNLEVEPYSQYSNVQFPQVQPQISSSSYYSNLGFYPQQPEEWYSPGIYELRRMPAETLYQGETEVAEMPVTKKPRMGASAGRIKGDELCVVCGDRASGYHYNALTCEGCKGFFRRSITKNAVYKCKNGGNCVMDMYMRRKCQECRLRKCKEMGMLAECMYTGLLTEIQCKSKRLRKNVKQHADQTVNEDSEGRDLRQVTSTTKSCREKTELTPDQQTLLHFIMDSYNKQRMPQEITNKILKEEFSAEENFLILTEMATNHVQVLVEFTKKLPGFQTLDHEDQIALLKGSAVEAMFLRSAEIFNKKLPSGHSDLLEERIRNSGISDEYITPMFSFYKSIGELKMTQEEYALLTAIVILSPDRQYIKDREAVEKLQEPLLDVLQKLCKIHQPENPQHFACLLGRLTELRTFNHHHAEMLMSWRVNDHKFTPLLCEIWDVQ

The AC50 is the concentration at which the activity in the assay is half-maximal. Regarding `CCCCCCC(CCCCCCCCCCC(=O)OCC(COC(C)=O)OC(C)=O)OC(C)=O` (configuration not stated), the result in assay [1], in [2], in assay [3], in assay [4], in assay [5] and in assay [6] was inactive. Moreover, the result in assay [7], in assay [8], in [9], in [10], in [11] and in assay [12] was inactive. The call in assay [13], in [14], in [15], in assay [16] and in assay [18] was inactive. Besides, in [17], the AC50 was 90.7 µM (active).

`O=C1CCCCC1`: the outcome in assay [1], in [2], in [3], in assay [4], in assay [5] and in [6] was inactive. Moreover, the result in assay [7], in assay [8], in [9], in assay [10], in assay [12] and in assay [13] was inactive. Also, the outcome in assay [14], in assay [15], in [16], in assay [17], in [18] and in [19] was inactive.

Turning to `CCCCc1nc2cccnc2n1Cc1ccc(-c2ccccc2-c2nnn[nH]2)cc1`, the result in [1], in [2], in [3], in assay [4], in assay [5] and in assay [6] was inactive. The outcome in [7], in assay [8], in assay [9], in assay [10], in assay [11] and in assay [12] was inactive. Moreover, the outcome in assay [13], in assay [14], in assay [15], in [16], in assay [17] and in assay [18] was inactive. In assay [19], the outcome was inactive.

With `O=Cc1ccccc1C=O`, the outcome in [1], in assay [2], in assay [3], in assay [4], in assay [5] and in [6] was inactive. Also, the outcome in assay [7], in [8], in [9], in assay [10], in assay [12] and in assay [13] was inactive. The compound was called inactive in assay [14], in assay [16], in assay [17] and in assay [18]. In [15], the concentration at half-maximal activity (AC50) is 26.2 µM (active).

The record behind these values is PubChem BioAssay (EPA / NIEHS).
